Consider 16 molecules from PubChem BioAssay AID1508622 (National Center for Advancing Translational Sciences (NCATS), 2021).

The source made the active and inactive calls. Calls come from the whole dose curve; as a rule, active = well fitted activation curve with a large enough effect; inconclusive = small, poorly fitted or top-dose-only effect; inactive = no such curve, though single readings can be large or run the other way.
Potency is the fitted concentration of half-maximal effect.

A short description of this experiment: Confirmatory qHTS for Identification of Small Molecule Activators of Huntingtin-Antisense Promoter Activity. As to conditions: HEK293 HTT-AS promoter firefly luciferase reporter, 24 h; series mostly up to 57.5 µM; activity change, positive = activation: at the top concentration. An outline of the steps: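 2,500 luciferase reporter HEK293 cells/well; 24 h culture; cpds up to 57.5 uM final, PTC124 50 uM ctrl; 24 h, 37C; Dual-Glo FLuc reagent, 10 min RT; lum. Norm.: vehicle 0%, zero RLU -100%.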
For the molecule `Cc1ccc(-n2ncc3c(N(CCO)Cc4ccccc4)ncnc32)cc1`, the Potency is 1070 nM (active). Turning to `Cc1cc(C)cc(NC(=O)CCCn2c3ccccc3c(=O)c3ccccc32)c1`, the “activity change, positive = activation” value was -35.3% (inactive). Consider `Cc1ccc(CNC(=O)Nc2cc(C(=O)NCc3ccc(C(C)C)cc3)ccc2N2CCCC2)cc1`, for which the “activity change, positive = activation” value is -94.6% (inactive). Consider `COc1ccccc1C(=O)N1c2ccccc2C(C)(c2ccc(Cl)cc2)CC1(C)C` (stereo unspecified), for which the “activity change, positive = activation” value was -40.4% (inactive). Turning to `Cc1cc(NC(=O)c2cc(-c3ccc(F)cc3)on2)nn1Cc1ccc(Cl)cc1`, the “activity change, positive = activation” value was -39% (inactive).

`COc1ccc(CCNC(=O)Cn2nc(C)c3c(C)n(-c4ccc(C)cc4)nc3c2=O)c(OC)c1`: the “activity change, positive = activation” value is -88.8% (inactive). The same measure, in the same setting: then `CCOC(=O)c1cnc2ccc(OC)cc2c1Nc1ccc(OCc2ccccc2Cl)cc1`, with -79.2% (inactive); and `COc1ccccc1C(=O)NCCSc1c(C)[nH]c2ccccc12`, with -40.7% (inactive). On to `O=S(=O)(NCC(c1ccco1)N1CCN(c2ccc(F)cc2)CC1)c1cc(F)ccc1F` (stereo unspecified), for which the “activity change, positive = activation” value was -21.2% (inactive). With `CCOC(=O)c1cc(-c2ccccc2)n(-c2cccc(C(=O)Nc3cccc(F)c3)c2)c1C`, the “activity change, positive = activation” value was -23.3% (inactive).

With `CCCCOC(=O)c1ccc(NC(=O)c2sc3nc(C)cc(C)c3c2N)cc1`, the “activity change, positive = activation” value is -52.3% (inactive). With `CCc1ccc(OC(C)C(=O)N2CCC(c3nc4ccccc4s3)CC2)cc1` (stereo unspecified), the “activity change, positive = activation” value is -81.1% (inactive). As for `COc1ccc(-c2onc(C)c2C)cc1S(=O)(=O)N1CCc2ccccc21`, the “activity change, positive = activation” value was -80.5% (inactive). `CCSc1ncc(Cl)c(C(=O)Nc2ccc(S(=O)(=O)N3CCC(C)CC3)cc2)n1`: the “activity change, positive = activation” value was -34.4% (inactive).

For the molecule `O=C(NCC(c1ccc2c(c1)OCO2)N1CCN(c2ccccc2)CC1)c1ccc(F)c(F)c1` (stereo unspecified), the “activity change, positive = activation” value was -34.9% (inactive). Still for that read-out and setting: for `CCOC(=O)c1ccc(C#Cc2ccc3c(c2)C(C)(C)CCS3)nc1` the value was -25.9% (inactive).
